Measured values as given in PubChem BioAssay (NCATS).
Results filed as inconclusive are left out. Where a call stands in place of a potency, no number is given. A number with no mark means an inactive call. Activity calls are given as the source filed them. Unless noted, the call rests on the fitted dose curve; in most records, active means well fitted curve in the direction sought with a large enough effect; inconclusive means small, poorly fitted or top-dose-only effect, or another doubt; inactive means no such curve, though single readings can be large; an effect the other way counts as inactive or inconclusive.

Key:
[1] = target: ATP-dependent 6-phosphofructokinase (Trypanosoma brucei brucei) (UniProt O15648); assay: qHTS Assay to Find Inhibitors of T. brucei phosphofructokinase: hit validation (AID 492961);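 further: luminescence reports ADP formed as PFK phosphorylates fructose-6-phosphate with ATP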
Method in brief: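 Measures ADP output of PFK (1.25 nM) at 0.1 mM ATP, 0.5 mM F6P, pH 8.0 TEA buffer with 5 mM MgCl2. No-enzyme wells define full inhibition; uninhibited enzyme wells define zero.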

[2] = target: Luciferin 4-monooxygenase (Photinus pyralis) (UniProt P08659); assay: Biochemical firefly luciferase enzyme assay for NPC (AID 624030); further: nearly all actives have a fitted effect of over 70% in size; further: potency means the concentration at half of the fitted maximal effect
Method in brief: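 Direct inhibition of firefly luciferase enzyme (10 nM final, 50 mM Tris Acetate) assessed by luminescence within 5 minutes. Percent activity scaled between DMSO and PTC124 positive control, with concentration-effect curves classified by fit quality and response.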

[3] = S16 Schwann cell PMP22 intronic element beta-lactamase assay (AID 624044; calls by dose curve; further: nearly all actives have a fitted effect of over 15% in size; further: potency means the concentration at half of the fitted maximal effect); conditions: S16 rat Schwann cells, PMP22 element beta-lactamase FRET, 24 h; ratio activity, negative = inhibition: at 38.3 µM (top of the series)
Method in brief: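 Rat S16 Schwann cells with beta-Lac driven by a PMP22 intronic element, compound-treated 24 h at 37 °C. LiveBLAzer FRET B/G read: 460 nm normalized to potassium clavulanate vs DMSO; 535 nm FRET as viability; concentration-effect curves classified.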

[4] = qHTS profiling for inhibitors of Plasmodium falciparum proliferation (AID 504749); further: potency means the concentration at half of the fitted maximal effect; on all read-outs here: nearly all actives have a fitted effect of over 60% in size; conditions: P. falciparum in erythrocytes, SYBR Green DNA, 72 h; for activity, negative = inhibition: at 28.7 µM (top of the series)
Method in brief: (§1)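 Three-day growth assay of blood-stage parasites in erythrocytes (0.3% parasitemia, 2.5% hematocrit) at 37 C, 5% CO2, quantified by SYBR Green DNA staining after overnight detergent lysis.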

AA1029 = assay: as above; conditions: P. falciparum in erythrocytes, SYBR Green DNA, 72 h; series mostly up to 28.7 µM
Method in brief: as §1

CP185 = assay: as above; conditions: P. falciparum in erythrocytes, SYBR Green DNA, 72 h; series mostly up to 28.7 µM
Method in brief: as §1

CP192 = assay: as above; conditions: P. falciparum in erythrocytes, SYBR Green DNA, 72 h; series mostly up to 28.7 µM
Method in brief: as §1

CP211 = assay: as above; conditions: P. falciparum in erythrocytes, SYBR Green DNA, 72 h; series mostly up to 28.7 µM
Method in brief: as §1

CP238 = assay: as above; conditions: P. falciparum in erythrocytes, SYBR Green DNA, 72 h; series mostly up to 28.7 µM
Method in brief: as §1

CP262 = assay: as above; conditions: P. falciparum in erythrocytes, SYBR Green DNA, 72 h; series mostly up to 28.7 µM
Method in brief: as §1

CP269 = assay: as above; conditions: P. falciparum in erythrocytes, SYBR Green DNA, 72 h; series mostly up to 28.7 µM
Method in brief: as §1

CP286 = assay: as above; conditions: P. falciparum in erythrocytes, SYBR Green DNA, 72 h; series mostly up to 28.7 µM
Method in brief: as §1

CP315 = assay: as above; conditions: P. falciparum in erythrocytes, SYBR Green DNA, 72 h; series mostly up to 28.7 µM
Method in brief: as §1

CP329 = assay: as above; conditions: P. falciparum in erythrocytes, SYBR Green DNA, 72 h; series mostly up to 28.7 µM
Method in brief: as §1

Dd2 = assay: as above; conditions: P. falciparum in erythrocytes, SYBR Green DNA, 72 h; series mostly up to 28.7 µM
Method in brief: as §1

ECU = assay: as above; conditions: P. falciparum in erythrocytes, SYBR Green DNA, 72 h; series mostly up to 28.7 µM
Method in brief: as §1

FAB9 = assay: as above; conditions: P. falciparum in erythrocytes, SYBR Green DNA, 72 h; series mostly up to 28.7 µM
Method in brief: as §1

JCK = assay: as above; conditions: P. falciparum in erythrocytes, SYBR Green DNA, 72 h; series mostly up to 28.7 µM
Method in brief: as §1

N140 = assay: as above; conditions: P. falciparum in erythrocytes, SYBR Green DNA, 72 h; series mostly up to 28.7 µM
Method in brief: as §1

PC49 = assay: as above; conditions: P. falciparum in erythrocytes, SYBR Green DNA, 72 h; series mostly up to 28.7 µM
Method in brief: as §1

ATP-dependent 6-phosphofructokinase (Trypanosoma brucei brucei), sequence (O15648 whole entry, looked up): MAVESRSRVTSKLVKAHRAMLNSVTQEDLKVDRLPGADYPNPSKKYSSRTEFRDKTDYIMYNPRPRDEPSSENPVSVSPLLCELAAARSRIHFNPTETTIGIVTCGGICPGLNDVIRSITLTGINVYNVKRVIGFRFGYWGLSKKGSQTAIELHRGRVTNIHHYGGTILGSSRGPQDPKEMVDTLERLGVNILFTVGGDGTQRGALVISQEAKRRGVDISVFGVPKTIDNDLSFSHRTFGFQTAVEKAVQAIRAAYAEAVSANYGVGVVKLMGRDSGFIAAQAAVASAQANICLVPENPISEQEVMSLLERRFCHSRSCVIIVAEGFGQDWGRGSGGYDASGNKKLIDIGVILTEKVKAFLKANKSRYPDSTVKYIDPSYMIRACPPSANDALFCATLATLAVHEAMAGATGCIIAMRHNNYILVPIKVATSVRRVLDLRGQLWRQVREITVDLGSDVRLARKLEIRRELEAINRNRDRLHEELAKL
Luciferin 4-monooxygenase (Photinus pyralis), sequence (P08659 whole entry, looked up): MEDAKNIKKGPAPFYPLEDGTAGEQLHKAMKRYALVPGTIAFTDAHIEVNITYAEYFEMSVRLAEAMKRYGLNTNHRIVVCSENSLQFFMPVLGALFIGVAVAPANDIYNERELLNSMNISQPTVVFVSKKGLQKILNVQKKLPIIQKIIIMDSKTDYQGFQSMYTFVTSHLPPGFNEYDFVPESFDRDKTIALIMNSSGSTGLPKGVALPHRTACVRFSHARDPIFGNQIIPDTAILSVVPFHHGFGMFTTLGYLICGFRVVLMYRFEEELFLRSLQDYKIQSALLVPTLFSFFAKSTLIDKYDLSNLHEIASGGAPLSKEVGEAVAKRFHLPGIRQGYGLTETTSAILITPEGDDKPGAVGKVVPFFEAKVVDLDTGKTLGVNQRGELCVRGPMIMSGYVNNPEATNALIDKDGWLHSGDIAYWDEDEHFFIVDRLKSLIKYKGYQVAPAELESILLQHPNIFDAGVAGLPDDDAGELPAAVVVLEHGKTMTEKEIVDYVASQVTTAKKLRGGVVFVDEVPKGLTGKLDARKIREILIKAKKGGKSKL

CC1=C(c2ccc(NN=C(C#N)C#N)cc2)NNC(=O)C1
Potency [1]: inactive | Potency [2]: 14400 nM (active) | Potency [3]: inactive | activity, negative = inhibition ([4]; parasite line A): -7.66% | activity, negative = inhibition ([4]; parasite line B): 20.7% | Potency (AA1029): inactive | Potency (CP185): inactive | Potency (CP192): inactive | Potency (CP211): inactive | Potency (CP238): inactive | Potency (CP262): inactive | Potency (CP269): inactive | Potency (CP286): inactive | Potency (CP315): inactive | Potency (CP329): inactive | Potency (Dd2): inactive | Potency (ECU): inactive | Potency (FAB9): inactive | Potency (JCK): inactive | Potency (N140): inactive | Potency (PC49): inactive

CC(CN1CC(=O)NC(=O)C1)N1CC(=O)NC(=O)C1 (stereo unspecified)
Potency [1]: inactive | Potency [2]: inactive | Potency [3]: inactive | activity, negative = inhibition ([4]; parasite line A): 1.79% | activity, negative = inhibition ([4]; parasite line B): 0.945% | Potency (AA1029): inactive | Potency (CP185): inactive | Potency (CP211): inactive | Potency (CP238): inactive | Potency (CP262): inactive | Potency (CP269): inactive | Potency (CP286): inactive | Potency (CP315): inactive | Potency (CP329): inactive | Potency (Dd2): inactive | Potency (ECU): inactive | Potency (FAB9): inactive | Potency (JCK): inactive | Potency (N140): inactive | Potency (PC49): inactive

C=C[C@@]1(C)C[C@H](OC(=O)CSC(C)(C)CNC(=O)[C@@H](N)C(C)C)[C@@]2(C)C(C)CC[C@@]3(CCC(=O)[C@@H]32)[C@H](C)[C@H]1O (stereo partly specified)
Potency [1]: inactive | Potency [2]: inactive | Potency [3]: inactive | Potency ([4]; parasite line A): 3160 nM (active) | Potency ([4]; parasite line B): 1410 nM (active) | Potency (AA1029): 1580 nM (active) | Potency (CP185): 1410 nM (active) | Potency (CP192): 3380 nM (active) | Potency (CP211): 675 nM (active) | Potency (CP238): 5010 nM (active) | Potency (CP262): 239 nM (active) | Potency (CP269): 1070 nM (active) | Potency (CP286): 447 nM (active) | Potency (CP315): 2690 nM (active) | Potency (CP329): 601 nM (active) | Potency (Dd2): 282 nM (active) | Potency (ECU): 4470 nM (active) | Potency (N140): 1410 nM (active)

N#C/C(=C1/SCC(c2ccccc2Cl)S1)n1ccnc1 (stereo unspecified)
Potency [1]: inactive | Potency [2]: inactive | Potency [3]: inactive | activity, negative = inhibition ([4]; parasite line A): -5.78% | activity, negative = inhibition ([4]; parasite line B): -14.7% | Potency (AA1029): inactive | Potency (CP185): inactive | Potency (CP192): inactive | Potency (CP211): inactive | Potency (CP238): inactive | Potency (CP262): inactive | Potency (CP269): inactive | Potency (CP286): inactive | Potency (CP315): inactive | Potency (CP329): inactive | Potency (Dd2): inactive | Potency (FAB9): inactive | Potency (JCK): inactive | Potency (PC49): inactive

NC(CSSCC(N)C(=O)O)C(=O)O (stereo unspecified)
Potency [1]: inactive | Potency [2]: inactive | Potency [3]: inactive | activity, negative = inhibition ([4]; parasite line A): 5.04% | activity, negative = inhibition ([4]; parasite line B): 19% | Potency (AA1029): inactive | Potency (CP185): inactive | Potency (CP211): inactive | Potency (CP238): inactive | Potency (CP262): inactive | Potency (CP269): inactive | Potency (CP286): inactive | Potency (CP315): inactive | Potency (CP329): inactive | Potency (Dd2): inactive | Potency (ECU): inactive | Potency (FAB9): inactive | Potency (JCK): inactive | Potency (N140): inactive | Potency (PC49): inactive

Nc1nc(/C(=C/CC(=O)O)C(=O)NC2C(=O)N3C(C(=O)O)=CCSC23)cs1 (stereo unspecified)
Potency [1]: inactive | Potency [2]: inactive | Potency [3]: inactive | activity, negative = inhibition ([4]; parasite line A): -3.7% | activity, negative = inhibition ([4]; parasite line B): 3.34% | Potency (AA1029): inactive | Potency (CP185): inactive | Potency (CP192): inactive | Potency (CP211): inactive | Potency (CP238): inactive | Potency (CP262): inactive | Potency (CP269): inactive | Potency (CP286): inactive | Potency (CP315): inactive | Potency (CP329): inactive | Potency (Dd2): inactive | Potency (ECU): inactive | Potency (FAB9): inactive | Potency (JCK): inactive | Potency (N140): inactive | Potency (PC49): inactive

Cn1cc(C(=O)[C@@H]2CCc3[nH]cnc3C2)c2ccccc21
Potency [1]: inactive | Potency [2]: inactive | Potency [3]: inactive | activity, negative = inhibition ([4]; parasite line A): 5.71% | activity, negative = inhibition ([4]; parasite line B): 16.1% | Potency (AA1029): inactive | Potency (CP185): inactive | Potency (CP192): inactive | Potency (CP211): inactive | Potency (CP238): inactive | Potency (CP262): inactive | Potency (CP269): inactive | Potency (CP286): inactive | Potency (CP315): inactive | Potency (CP329): inactive | Potency (Dd2): inactive | Potency (ECU): inactive | Potency (FAB9): inactive | Potency (JCK): inactive | Potency (N140): inactive | Potency (PC49): inactive

C[C@]12CC[C@@H]3c4ccc(O)cc4CC[C@H]3[C@@H]1CCC2OC(=O)CCC1CCCC1 (stereo partly specified)
Potency [1]: inactive | Potency [2]: inactive | Potency [3]: inactive | activity, negative = inhibition ([4]; parasite line A): -2.55% | activity, negative = inhibition ([4]; parasite line B): -17% | Potency (AA1029): inactive | Potency (CP185): inactive | Potency (CP192): inactive | Potency (CP211): inactive | Potency (CP238): inactive | Potency (CP262): inactive | Potency (CP269): inactive | Potency (CP315): inactive | Potency (CP329): inactive | Potency (ECU): inactive | Potency (FAB9): inactive | Potency (JCK): inactive | Potency (N140): inactive | Potency (PC49): inactive

C=C1NC(=O)c2cc(CN(C)c3ccc(C(=O)N[C@@H](CCC(=O)O)C(=O)O)s3)ccc2N1
Potency [1]: inactive | Potency [2]: inactive | Potency [3]: 7.9 nM (active) | activity, negative = inhibition ([4]; parasite line A): 2.89% | activity, negative = inhibition ([4]; parasite line B): 4.82% | Potency (AA1029): inactive | Potency (CP185): inactive | Potency (CP192): inactive | Potency (CP211): inactive | Potency (CP238): inactive | Potency (CP262): inactive | Potency (CP269): inactive | Potency (CP286): inactive | Potency (CP315): inactive | Potency (CP329): inactive | Potency (Dd2): inactive | Potency (ECU): inactive | Potency (FAB9): inactive | Potency (JCK): inactive | Potency (N140): inactive | Potency (PC49): inactive

C[C@@H](O)[C@@H]1C(=O)N2C(C(=O)O)=C([C@H]3CCCO3)S[C@H]12
Potency [1]: inactive | Potency [2]: inactive | Potency [3]: inactive | activity, negative = inhibition ([4]; parasite line A): -3.21% | activity, negative = inhibition ([4]; parasite line B): 2.27% | Potency (AA1029): inactive | Potency (CP185): inactive | Potency (CP192): inactive | Potency (CP211): inactive | Potency (CP238): inactive | Potency (CP262): inactive | Potency (CP269): inactive | Potency (CP286): inactive | Potency (CP315): inactive | Potency (CP329): inactive | Potency (Dd2): inactive | Potency (ECU): inactive | Potency (FAB9): inactive | Potency (JCK): inactive | Potency (N140): inactive | Potency (PC49): inactive

CC1OC(OC2C(O)CC(OC3C(O)CC(OC4CCC5(C)C(CCC6C5CCC5(C)C(C7=CC(=O)OC7)CCC65O)C4)OC3C)OC2C)CC(O)C1O (stereo unspecified)
Potency [1]: inactive | Potency [2]: inactive | Potency [3]: inactive | activity, negative = inhibition ([4]; parasite line A): 1.31% | activity, negative = inhibition ([4]; parasite line B): 5.82% | Potency (AA1029): inactive | Potency (CP185): inactive | Potency (CP192): inactive | Potency (CP211): inactive | Potency (CP238): inactive | Potency (CP262): inactive | Potency (CP269): inactive | Potency (CP286): inactive | Potency (CP315): inactive | Potency (CP329): inactive | Potency (ECU): inactive | Potency (FAB9): inactive | Potency (JCK): inactive | Potency (N140): inactive | Potency (PC49): inactive
